Reference: PubChem BioAssay AID1159580 (chemical genetic matrix, 2015)
In all, about 5,500 compounds went through this assay and about 2,000 (36%) were called active. About 18% were inconclusive and are not listed. No stated cut-off is given here; in the data, active means normalized growth mostly below about 0.91 (no sharp cut-off); inconclusive means no clear call, values can overlap the other calls; inactive means mostly above about 0.92. The list shows a part of the results.

Experiment: chemical genetic growth profiling, strain panel (AID 1159580);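 further: tested at 20 µM; growth read once vehicle control cultures reached saturation at 30 °C; 1 = growth at the plate median or of vehicle wells; lower values mean less growth of the strain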
Conditions: growth OD

Measured: normalized growth

CC(=O)O[C@H]1CC[C@]2(C)C3CC(=O)[C@]4(C)C(C(C)=O)=CCC4C3CC[C@H]2C1 (stereo partly specified)
inactive: S. cerevisiae deletion strains, locus YAL021C, strain ccr4, hits give low values 1 | S. cerevisiae deletion strains, locus YAL026C, strain drs2, hits give low values 0.997 | S. cerevisiae deletion strains, locus YAL030W, strain snc1, hits give low values 1 | S. cerevisiae deletion strains, locus YBL061C, strain skt5, hits give low values 0.994 | S. cerevisiae deletion strains, locus YBR009C, strain hhf1, hits give low values 0.996 | S. cerevisiae deletion strains, locus YBR021W, strain FUR4, hits give low values 1 | S. cerevisiae deletion strains, locus YBR023C, strain chs3, hits give low values 0.995 | S. cerevisiae deletion strains, locus YBR171W, strain sec66, hits give low values 0.995 | S. cerevisiae deletion strains, locus YBR229C, strain ROT2, hits give low values 0.997 | S. cerevisiae deletion strains, locus YBR231C, strain swc5, hits give low values 1 | S. cerevisiae deletion strains, locus YBR279W, strain paf1, hits give low values 0.996 | S. cerevisiae deletion strains, locus YCL011C, strain gbp2, hits give low values 0.984 | S. cerevisiae deletion strains, locus YCL016C, strain dcc1, hits give low values 0.992 | S. cerevisiae deletion strains, locus YCL029C, strain bik1, hits give low values 0.987 | S. cerevisiae deletion strains, locus YCL061C, strain MRC1, hits give low values 0.994 | S. cerevisiae deletion strains, locus YCL069W, strain vba3, hits give low values 0.992 | S. cerevisiae deletion strains, locus YCR088W, strain abp1, hits give low values 0.987 | S. cerevisiae deletion strains, locus YDL005C, strain med2, hits give low values 0.984 | S. cerevisiae deletion strains, locus YDL035C, strain GPR1, hits give low values 0.956 | S. cerevisiae deletion strains, locus YDL040C, strain nat1, hits give low values 0.993 | S. cerevisiae deletion strains, locus YDL074C, strain BRE1, hits give low values 0.967 | S. cerevisiae deletion strains, locus YDL101C, strain DUN1, hits give low values 1 | S. cerevisiae deletion strains, locus YDL185W, strain tfp1, hits give low values 1.02 | S. cerevisiae deletion strains, locus YDL192W, strain arf1, hits give low values 0.978 | S. cerevisiae deletion strains, locus YDR001C, strain nth1, hits give low values 0.994 | S. cerevisiae deletion strains, locus YDR069C, strain doa4, hits give low values 1.02 | S. cerevisiae deletion strains, locus YDR101C, strain arx1, hits give low values 0.988 | S. cerevisiae deletion strains, locus YDR137W, strain rgp1, hits give low values 0.924 | S. cerevisiae deletion strains, locus YDR159W, strain sac3, hits give low values 0.921 | S. cerevisiae deletion strains, locus YDR162C, strain NBP2, hits give low values 0.987 | S. cerevisiae deletion strains, locus YDR195W, strain ref2 1 | S. cerevisiae deletion strains, locus YDR297W, strain sur2, hits give low values 0.998 | S. cerevisiae deletion strains, locus YDR318W, strain mcm21, hits give low values 0.988 | S. cerevisiae deletion strains, locus YDR334W, strain swr1, hits give low values 1.01 | S. cerevisiae deletion strains, locus YDR335W, strain msn5, hits give low values 1 | S. cerevisiae deletion strains, locus YDR388W, hits give low values 0.998 | S. cerevisiae deletion strains, locus YDR502C, strain sam2, hits give low values 0.978 | S. cerevisiae deletion strains, locus YEL003W, strain gim4, hits give low values 0.996 | S. cerevisiae deletion strains, locus YEL037C, strain rad23, hits give low values 1.01 | S. cerevisiae deletion strains, locus YEL061C, strain CIN8 (second series), hits give low values 1 | S. cerevisiae deletion strains, locus YEL061C, strain CIN8, hits give low values 0.993 | S. cerevisiae deletion strains, locus YER015W, strain faa2, hits give low values 1 | S. cerevisiae deletion strains, locus YER016W, strain bim1, hits give low values 0.994 | S. cerevisiae deletion strains, locus YER110C, hits give low values 1.01 | S. cerevisiae deletion strains, locus YER111C, strain swi4, hits give low values 1.01 | S. cerevisiae deletion strains, locus YER155C, strain BEM2 (second series), hits give low values 0.963 | S. cerevisiae deletion strains, locus YER155C, strain BEM2, hits give low values 0.983 | S. cerevisiae deletion strains, locus YER167W, strain BCK2, hits give low values 0.982 | S. cerevisiae deletion strains, locus YFR010W, strain ubp6, hits give low values 1 | S. cerevisiae deletion strains, locus YGL078C, strain dbp3, hits give low values 1.01 | S. cerevisiae deletion strains, locus YGL086W, strain mad1, hits give low values 0.968 | S. cerevisiae deletion strains, locus YGL167C, strain pmr1, hits give low values 0.985 | S. cerevisiae deletion strains, locus YGL173C, strain kem1, hits give low values 0.995 | S. cerevisiae deletion strains, locus YGL227W, strain vid30, hits give low values 0.996 | S. cerevisiae deletion strains, locus YGL240W, strain doc1, hits give low values 1.01 | S. cerevisiae deletion strains, locus YGL248W, strain PDE1, hits give low values 0.99 | S. cerevisiae deletion strains, locus YGL253W, strain hxk2, hits give low values 0.982 | S. cerevisiae deletion strains, locus YGR078C, strain PAC10, hits give low values 0.983 | S. cerevisiae deletion strains, locus YGR135W, strain pre9, hits give low values 1.01 | S. cerevisiae deletion strains, locus YGR229C, strain SMI1, hits give low values 0.995 | S. cerevisiae deletion strains, locus YGR252W, strain gcn5, hits give low values 1.05 | S. cerevisiae deletion strains, locus YHR013C, strain ard1, hits give low values 0.934 | S. cerevisiae deletion strains, locus YHR027C, strain rpn1, hits give low values 0.988 | S. cerevisiae deletion strains, locus YHR079C, strain IRE1 (second series), hits give low values 0.997 | S. cerevisiae deletion strains, locus YHR094C, strain hxt1, hits give low values 1 | S. cerevisiae deletion strains, locus YHR129C, strain ARP1, hits give low values 0.982 | S. cerevisiae deletion strains, locus YHR142W, strain chs7, hits give low values 0.972 | S. cerevisiae deletion strains, locus YHR200W, strain rpn10, hits give low values 1.01 | S. cerevisiae deletion strains, locus YIL066C, strain RNR3, hits give low values 0.98 | S. cerevisiae deletion strains, locus YIL073C, strain SPO22, hits give low values 1.03 | S. cerevisiae deletion strains, locus YIL125W, strain kgd1, hits give low values 0.989 | S. cerevisiae deletion strains, locus YIR030C, strain dcg1, hits give low values 0.998 | S. cerevisiae deletion strains, locus YJL092W, strain hpr5, hits give low values 0.988 | S. cerevisiae deletion strains, locus YJL095W, strain BCK1 (second series), hits give low values 0.997 | S. cerevisiae deletion strains, locus YJL095W, strain BCK1, hits give low values 1.02 | S. cerevisiae deletion strains, locus YJL115W, strain asf1, hits give low values 1 | S. cerevisiae deletion strains, locus YJL129C, strain trk1, hits give low values 1.01 | S. cerevisiae deletion strains, locus YJL134W, strain LCB3, hits give low values 0.988 | S. cerevisiae deletion strains, locus YJL154C, strain vps35, hits give low values 1 | S. cerevisiae deletion strains, locus YJL164C, strain tpk1, hits give low values 0.988 | S. cerevisiae deletion strains, locus YJL166W, strain qcr8, hits give low values 0.991 | S. cerevisiae deletion strains, locus YJL168C, strain set2, hits give low values 0.995 | S. cerevisiae deletion strains, locus YJL187C, strain SWE1 (second series), hits give low values 1.01 | S. cerevisiae deletion strains, locus YJR043C, strain POL32, hits give low values 1.01 | S. cerevisiae deletion strains, locus YKL009W, strain mrt4, hits give low values 0.965 | S. cerevisiae deletion strains, locus YKL068W, hits give low values 0.988 | S. cerevisiae deletion strains, locus YKL085W, strain MDH1 (second series), hits give low values 0.992 | S. cerevisiae deletion strains, locus YKL085W, strain MDH1, hits give low values 0.992 | S. cerevisiae deletion strains, locus YKL160W, strain elf1, hits give low values 0.996 | S. cerevisiae deletion strains, locus YKR026C, strain gcn3, hits give low values 0.972 | S. cerevisiae deletion strains, locus YKR091W, strain srl3, hits give low values 0.993 | S. cerevisiae deletion strains, locus YLL001W, strain dnm1, hits give low values 0.986 | S. cerevisiae deletion strains, locus YLL026W, hits give low values 0.994 | S. cerevisiae deletion strains, locus YLL041C, strain sdh2, hits give low values 0.991 | S. cerevisiae deletion strains, locus YLR027C, strain aat2, hits give low values 0.993 | S. cerevisiae deletion strains, locus YLR039C, strain RIC1, hits give low values 1 | S. cerevisiae deletion strains, locus YLR058C, strain SHM2, hits give low values 1.02 | S. cerevisiae deletion strains, locus YLR102C, strain apc9, hits give low values 1 | S. cerevisiae deletion strains, locus YLR221C, strain rsa3, hits give low values 0.978 | S. cerevisiae deletion strains, locus YLR258W, strain gsy2, hits give low values 1 | S. cerevisiae deletion strains, locus YLR262C, strain YPT6 (second series), hits give low values 0.961 | S. cerevisiae deletion strains, locus YLR262C, strain YPT6, hits give low values 0.944 | S. cerevisiae deletion strains, locus YLR268W, strain sec22, hits give low values 0.965 | S. cerevisiae deletion strains, locus YLR320W, strain mms22, hits give low values 0.922 | S. cerevisiae deletion strains, locus YLR330W, strain CHS5, hits give low values 0.969 | S. cerevisiae deletion strains, locus YLR342W, strain FKS1 (second series), hits give low values 0.947 | S. cerevisiae deletion strains, locus YLR342W, strain FKS1, hits give low values 0.976 | S. cerevisiae deletion strains, locus YLR357W, strain rsc2, hits give low values 1.01 | S. cerevisiae deletion strains, locus YLR370C, strain arc18, hits give low values 1.01 | S. cerevisiae deletion strains, locus YLR371W, strain rom2, hits give low values 1.02 | S. cerevisiae deletion strains, locus YLR384C, strain iki3, hits give low values 0.984 | S. cerevisiae deletion strains, locus YML016C, strain PPZ1, hits give low values 1 | S. cerevisiae deletion strains, locus YML032C, strain rad52, hits give low values 1 | S. cerevisiae deletion strains, locus YML120C, strain ndi1, hits give low values 1 | S. cerevisiae deletion strains, locus YML124C, strain tub3, hits give low values 1 | S. cerevisiae deletion strains, locus YMR058W, strain fet3, hits give low values 0.986 | S. cerevisiae deletion strains, locus YMR078C, strain ctf18, hits give low values 0.999 | S. cerevisiae deletion strains, locus YMR125W, strain sto1, hits give low values 1.01 | S. cerevisiae deletion strains, locus YMR129W, hits give low values 0.991 | S. cerevisiae deletion strains, locus YMR205C, strain PFK2, hits give low values 0.95 | S. cerevisiae deletion strains, locus YMR223W, strain ubp8, hits give low values 0.993 | S. cerevisiae deletion strains, locus YMR231W, strain pep5, hits give low values 1.01 | S. cerevisiae deletion strains, locus YMR307W, strain GAS1, hits give low values 0.97 | S. cerevisiae deletion strains, locus YNL067W, strain RPL9B, hits give low values 1.02 | S. cerevisiae deletion strains, locus YNL209W, strain ssb2, hits give low values 1.01 | S. cerevisiae deletion strains, locus YNL233W, strain BNI4, hits give low values 0.988 | S. cerevisiae deletion strains, locus YNL248C, strain rpa49, hits give low values 0.984 | S. cerevisiae deletion strains, locus YNL250W, strain rad50, hits give low values 1.01 | S. cerevisiae deletion strains, locus YNL271C, strain bni1, hits give low values 1.01 | S. cerevisiae deletion strains, locus YNL298W, strain CLA4, hits give low values 1 | S. cerevisiae deletion strains, locus YNL307C, strain MCK1, hits give low values 0.934 | S. cerevisiae deletion strains, locus YNL322C, strain KRE1 (second series), hits give low values 0.975 | S. cerevisiae deletion strains, locus YNR049C, strain mso1, hits give low values 0.99 | S. cerevisiae deletion strains, locus YNR052C, strain pop2, hits give low values 1.03 | S. cerevisiae deletion strains, locus YOL006C, strain TOP1, hits give low values 0.907 | S. cerevisiae deletion strains, locus YOL012C, strain htz1 1.19 | S. cerevisiae deletion strains, locus YOL147C, strain pex11, hits give low values 1 | S. cerevisiae deletion strains, locus YOR001W, strain rrp6, hits give low values 0.995 | S. cerevisiae deletion strains, locus YOR061W, strain CKA2, hits give low values 1 | S. cerevisiae deletion strains, locus YOR069W, strain VPS5, hits give low values 0.997 | S. cerevisiae deletion strains, locus YOR070C, strain gyp1, hits give low values 1.01 | S. cerevisiae deletion strains, locus YOR080W, strain dia2, hits give low values 1.01 | S. cerevisiae deletion strains, locus YOR083W, strain WHI5, hits give low values 1 | S. cerevisiae deletion strains, locus YOR106W, strain vam3, hits give low values 1.01 | S. cerevisiae deletion strains, locus YOR136W, strain idh2, hits give low values 0.984 | S. cerevisiae deletion strains, locus YOR144C, strain elg1, hits give low values 1 | S. cerevisiae deletion strains, locus YOR184W, strain ser1, hits give low values 0.893 | S. cerevisiae deletion strains, locus YOR265W, strain rbl2, hits give low values 1 | S. cerevisiae deletion strains, locus YOR270C, strain vph1, hits give low values 0.843 | S. cerevisiae deletion strains, locus YOR290C, strain snf2, hits give low values 0.996 | S. cerevisiae deletion strains, locus YOR316C, strain cot1, hits give low values 0.996 | S. cerevisiae deletion strains, locus YPL051W, strain arl3, hits give low values 0.998 | S. cerevisiae deletion strains, locus YPL078C, strain atp4, hits give low values 0.991 | S. cerevisiae deletion strains, locus YPL106C, strain sse1, hits give low values 0.976 | S. cerevisiae deletion strains, locus YPL240C, strain hsp82, hits give low values 0.995 | S. cerevisiae deletion strains, locus YPL241C, strain CIN2, hits give low values 0.988 | S. cerevisiae deletion strains, locus YPR119W, strain clb2, hits give low values 1 | S. cerevisiae deletion strains, locus YPR141C, strain kar3, hits give low values 1 | S. cerevisiae deletion strains, locus YPR163C, strain tif3, hits give low values 0.983 | S. cerevisiae deletion strains, locus YPR167C, strain met16, hits give low values 0.994 | S. cerevisiae deletion strains, strain wtn01, hits give low values 0.973 | S. cerevisiae strains, strain wild type, hits give low values 0.996
active: S. cerevisiae deletion strains, locus YDR392W, strain spt3, hits give low values 0.628 | S. cerevisiae deletion strains, locus YKR001C, strain vps1, hits give low values 0.897 | S. cerevisiae deletion strains, locus YLR418C, strain cdc73, hits give low values 0.839 | S. cerevisiae deletion strains, locus YNL071W, strain lat1, hits give low values 0.91
